# Screens as filed in PubChem.
# AI-2 QS modul: Vibrio harveyi AI-2 quorum sensing modulation; AID 2094; 300,000 compounds, 0.4% hits; activity change, % at 7.5 µM; Vibrio harveyi JMH597 AI-2 luminescence/OD600 ratio, 9 h; stronger effect = lower value; strain lacks LuxN and CqsS sensors; 0 = neutral-control median; in the data active means activity change below about -75%, passing the limit was not always enough;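 further: luminescence divided by OD600 gain over 9 h not by final OD600 alone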
# PGC1a acetyl inh: PGC1a acetylation modulation, inhibitor mode | U2OS PGC1a acetylation, AlphaScreen anti-acetyl-lysine; with virally co-expressed GCN5 acetyltransferase | inhibition, % at 15.6 µM | 350,000 compounds, 0.17% hits | AID 651687;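 active means every replicate shows inhibition of at least 40%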;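 further: 0% = neutral control wells and 100% = positive control wells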
# HIF activator: HIF pathway transcriptional activation | activation, % at 7.5 µM (by protocol) | AID 1910 | U2OS HRE-luciferase reporter, luminescence; normalized: DMSO 0%, desferrioxamine 100% | 300,000 compounds, 0.32% hits;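 active means mean activation of at least 10% of the iron chelator positive control signal, with at least half of replicates also reaching 10%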
# Statin myotox sup: protects C2C12 myotubes from simvastatin toxicity; rescue of ATP level, % at 7.49 µM; 330,000 compounds, 0.78% hits; ATP luminescence, 48 h; scaled: DMSO 0, geranylgeraniol control 100;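 active means mean ATP rescue above about 67%, or every replicate alone reaching that limit, limit read from the data, passing the limit was not always enough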;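 further: myotubes were challenged with 10 µM simvastatin during compound exposure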
# Rce1 inhib: blocks yeast Ras-converting enzyme; Q03530; yeast membranes, quenched prenylated peptide cleavage fluorescence; calls only; 290,000 compounds, 0.27% hits; AID 2563;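 active means fall in fluorescence gain of 50% or more versus controls, with final raw signal at or below 3038400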;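 further: plate controls were neutral control wells for no effect and wells lacking membranes for full effect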
# Target sequence (Q03530 whole entry, looked up): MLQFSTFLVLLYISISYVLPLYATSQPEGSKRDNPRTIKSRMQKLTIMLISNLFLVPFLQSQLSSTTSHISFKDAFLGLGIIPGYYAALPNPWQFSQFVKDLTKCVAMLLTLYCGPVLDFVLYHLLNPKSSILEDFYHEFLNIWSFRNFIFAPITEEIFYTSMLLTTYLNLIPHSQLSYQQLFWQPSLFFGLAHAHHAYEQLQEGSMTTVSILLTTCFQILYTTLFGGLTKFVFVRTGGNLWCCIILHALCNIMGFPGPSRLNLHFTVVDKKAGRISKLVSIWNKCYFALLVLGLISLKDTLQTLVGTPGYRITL
# * hit, by the source's call; i = inactive; ? = inconclusive; / = no result shown; + = active, no number. Shown are actives, neighbours in structure and some others; about 1.3% of the full set was active somewhere.
SMILES,AI-2 QS modul,PGC1a acetyl inh,HIF activator,Statin myotox sup,Rce1 inhib
CCCN1[C@@H]2c3ccc(-c4ccncc4)c(=O)n3C[C@@H]2[C@@H](CO)[C@@H]1C(=O)N1CCOCC1,/,/,/,-7,/
S=C(N/N=C/c1ccccc1Cl)Nc1ccccc1,12,9,3,11,i
CCOCCn1c(N2CCN(c3ccc(OC)cc3)CC2)nc2c1c(=O)[nH]c(=O)n2C,33,4,0,103*,i
COc1ccccc1NC(=O)N1CCCCN2[C@H](CO)[C@@H](c3ccc(-c4ccccc4)cc3)[C@@H]2C1,/,-9,/,/,/
CC(C)(C)c1cc(C(=O)N2CCN(c3ncccn3)CC2)ccn1,5,3,882*,16,i
CO[C@@H]1CN(C)C(=O)c2ccc(NC(C)=O)cc2OC[C@@H](C)N(C(=O)CN(C)C)C[C@H]1C,/,7,/,-3,/
CC(C)NC(=O)Nc1ccc2c(c1)C(=O)N([C@@H](C)CO)C[C@@H](C)[C@H](CN(C)S(C)(=O)=O)OCCCC[C@@H](C)O2,/,1,/,/,/
CC(=O)N1[C@@H]2c3ccc(-c4ccccc4)c(=O)n3C[C@H]1[C@H](CO)[C@H]2C(=O)N1CCCCC1,/,-12,/,12,/
Cc1c(C(=O)N2CCN(C)CC2)oc2c1C(=O)CC(C)(C)C2,-5,-1,0,-5,i
CC(Oc1ccc(Br)cc1)C(=O)NNC(=O)CCN1CCN(c2ccccc2)CC1 (configuration not stated),-92*,/,0,3,i
COc1ccccc1-c1ccc2c(c1)[C@H]1[C@H](CCN1S(=O)(=O)c1cccc(C)c1)[C@H](CO)N2,/,-19,/,/,/
O=C(COc1ncnc2cc([N+](=O)[O-])ccc12)NCCc1ccc(Cl)cc1,51,-1,-1,/,i
CC(C)NC(=O)CS(=O)(=O)c1ccccc1,6,-3,0,112*,i
COc1ccc(NC(=O)CNC(=O)c2ccc([N+](=O)[O-])cc2)cc1,34,1,0,/,i
COc1ccc(NC(=O)Nc2ccc3c(c2)C(=O)N([C@H](C)CO)C[C@H](C)[C@H](CN(C)C(=O)C2CCCCC2)OCCCC[C@H](C)O3)cc1,/,4,/,71*,/
CO[C@@H]1CN(C)C(=O)c2ccc(NC(=O)C3CC3)cc2OC[C@H](C)N(C(=O)NC(C)C)C[C@@H]1C,/,-6,/,-10,/
O=C(C[C@H]1C[C@H]2c3cc(NC(=O)c4ccc5c(c4)OCO5)ccc3O[C@H]2[C@H](CO)O1)NCc1ccc(Cl)cc1,/,-15,/,7,/
CCc1c(C)nc(N2CCN(c3ccccc3)CC2)[nH]c1=O,28,-4,-10,24,i
CN(C[C@H]1N[C@@H](CO)[C@@H]1c1ccc(C2=CCCC2)cc1)C(=O)c1ccncc1,/,-19,/,-60,/
Cc1ccc(S(=O)(=O)Nc2ccc3c(c2)C(=O)N([C@@H](C)CO)C[C@@H](C)[C@H](CN(C)C(=O)Nc2c(C)noc2C)O3)cc1,/,1,/,13,/
Cc1ccc(CCC(=O)Nc2ccc(CC(=O)O)cc2)o1,12,3,0,0,i
COc1ccc(NC(=O)Cn2nnc(-c3ccccc3N)n2)cc1OC,9,12,/,-4,i
C[C@H]1CN([C@@H](C)CO)C(=O)c2cccc(N(C)C)c2O[C@@H]1CN(C)Cc1ccc(Cl)c(Cl)c1,/,-11,/,95*,/
Cc1noc(C)c1S(=O)(=O)N(C)C[C@@H]1Oc2ccc(NC(=O)NC3CCCCC3)cc2CC(=O)N([C@H](C)CO)C[C@H]1C,/,5,/,-22,/
C[C@H](CO)N1C[C@H](C)[C@H](CN(C)Cc2ccc(Cl)c(Cl)c2)Oc2ccc(NC(=O)c3ccncc3)cc2CC1=O,/,-4,/,13,/
SMILES,AI-2 QS modul,PGC1a acetyl inh,HIF activator,Statin myotox sup,Rce1 inhib
C#CCSc1nc(=O)c2cccnc2n1-c1ccc(C)cc1,16,17,0,132*,i
O=S(=O)(c1ccc(S(=O)(=O)N(Cc2ccco2)Cc2ccccc2Cl)cc1)N1CCCC1,23,10,0,94*,i
CN(C)c1ccc(CNc2ccc3c(c2)ncn3C)cc1,12,/,0,/,i
Brc1ccc(CN2C3=NCCCN3c3ccccc32)cc1,20,/,-1,/,i
c1ccc(CCc2nc(-c3ccccc3)no2)cc1,-94*,7,-39,-6,/
COc1ccc2nc(-c3ccc(N)cc3)[nH]c2c1,19,-10,-2,-23,i
Cn1c(=O)[nH]c(=O)c2c1nc(CN1CCN(c3cccc(Cl)c3)CC1)n2CCc1ccccc1,3,10,0,92*,i
C[C@@H](NC(=O)C[C@@H]1CC[C@@H]2[C@H](COC[C@H](O)CN2Cc2ccc(C(F)(F)F)cc2)O1)c1ccccc1,/,-5,/,?,/
O=C(C#Cc1ccccc1)Nc1ccccc1F,-87*,1,4,27,i
CCNC(=O)C[C@H]1CC[C@H]2[C@@H](COC[C@H](O)CN2C(=O)c2cc(Cl)cc(Cl)c2)O1,/,4,/,2,/
C[C@@H]1CN([C@H](C)CO)C(=O)c2cccc(NC(=O)c3ccc(-c4nccs4)cc3)c2O[C@@H]1CN(C)C(=O)Nc1ccc(F)cc1,/,4,/,87*,/
O=C1C=C(c2c(O)ccc3ccccc23)c2ccccc2C1=O,/,54*,/,-5,/
Cc1ccc(-c2nc3ccccc3nc2NN)cc1,25,4,18*,/,i
Cc1ccccc1NC(=O)CCC(=O)N/N=C/c1cc([N+](=O)[O-])ccc1O,-109*,-7,1,/,i
COc1c2c(nc3occc13)C(CC=C(C)C)(OC)C(O)CC2 (configuration not stated),-8,-11,-43,78*,i
O=S(=O)(c1ccc(F)cc1)N1[C@@H]2CNC[C@H]1C2c1ccc(-c2ccccc2)cc1 (some centres not stated),/,-5,/,/,/
Cc1ccnc(NC(c2cccnc2)c2ccc3cccnc3c2O)c1 (configuration not stated),36,2,11*,/,i
CCOC(=O)/C(C)=N/NC(=O)c1ccc([N+](=O)[O-])cc1,44,-1,0,/,/
Cc1ccc(-n2cccc2C(=O)NS(=O)(=O)c2ccc(C)cc2)cc1,-2,2,0,-47,i
CCC(NS(=O)(=O)c1ccc(C)cc1)C(=O)Nc1ccc(NC(C)=O)cc1 (configuration not stated),37,2,0,138*,i
COc1ccc(C2C(Oc3ccccc3)C(=O)N2c2cc(C)ccc2C)cc1OC (configuration not stated),19,-12,0,73*,i
S=c1[nH]nc(-c2ccco2)n1/N=C/c1cccs1,25,/,58*,/,i
CO[C@H]1CN(C)C(=O)c2ccc(NC(=O)c3cccc(Oc4ccccc4)c3)cc2OC[C@H](C)NC[C@@H]1C,/,-18,/,/,/
